# Where “and” joins values, the source holds several entries; their conditions need not be identical. Equal entries are not always repeated. Calls of active or inactive are those of the source. Rule as the data show it, unless noted: active = inhibition above about 80%; inactive = the rest.
# Legend:
# [1] = growth inhibition, single agent or in combination, cell-based, chromothripsis tumors, cisplatin or BGB combos (AID 1671449); details: LFS_MB_P medulloblastoma cells;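 also: cells exposed for 96 hours; 0% = vehicle DMSO and 100% = killing by high DMSO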
# [2] = growth inhibition, single agent and combos, cell-based, chromothripsis tumors, cisplatin or BGB combos (AID 1671450); details: HDN33 neuroblastoma cells, stronger effect = higher value;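 also: cells exposed to compound for four days; 0% = vehicle DMSO and 100% = cell killing by high DMSO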
# [3] = growth inhibition, single agents and combos, ICB984, cell-based, cisplatin or BGB combos, synergistic combos for chromothripsis tumors (AID 1671451; call rule not given here;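 also: cells exposed for 96 hours before readout; 0% = vehicle DMSO and 100% = killing by high DMSO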); details: ICB984 medulloblastoma cells, drug combinations, stronger effect = higher value
# [4] = growth inhibition, single agents and combos, LFS_MB_1R, cell-based, cisplatin or BGB combos, synergistic combos for chromothripsis tumors (AID 1671452); details: LFS_MB_1R medulloblastoma cells, stronger effect = higher value;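 also: cells exposed for 96 hours before readout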
# [5] = growth inhibition, single agents and combos, HTB85, cell-based, BGB or cisplatin IC20 combos, synergistic combos for chromothripsis tumors (AID 1671453); details: HTB85 osteosarcoma cells, drug combinations, stronger effect = higher value;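 also: cells exposed for 96 hours before readout; 0% = vehicle DMSO and 100% = high DMSO killing control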
# [6] = growth inhibition, single agents and combos, CRL2098, cell-based, BGB or cisplatin IC20 combos, synergistic combos for chromothripsis tumors (AID 1671454); details: CRL2098 osteosarcoma cells, drug combinations, stronger effect = higher value;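 also: cells exposed for 96 h before readout; 0% = vehicle DMSO and 100% = killing by high DMSO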
# [7] = growth inhibition, single agents and combos, HD-MB03, cell-based, BGB or cisplatin IC20 combos, synergistic combos for chromothripsis tumors (AID 1671455; in the data active = inhibition above about 83%;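 also: 0% = vehicle DMSO and 100% = high DMSO as cytotoxic control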); details: HD-MB03 medulloblastoma cells, stronger effect = higher value
# [8] = growth inhibition, single agents and combos, UWB1.289, cell-based, BGB or cisplatin combos, synergistic combos for chromothripsis tumors (AID 1671456); details: UWB1.289 ovarian carcinoma cells, stronger effect = higher value;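 also: cells exposed to compound for four days; 0% = vehicle DMSO and 100% = killing by high DMSO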
# [9] = growth inhibition, single agents and combos, LFS_MB_2R, cell-based, cisplatin combos, synergistic combos for chromothripsis tumors (AID 1671457); details: LFS_MB_2R medulloblastoma cells, stronger effect = higher value;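 also: cells exposed to compound for four days before readout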
# [10] = growth inhibition, MDA-MB-436, cell-based, BGB or cisplatin combos, synergistic combos for chromothripsis tumors (AID 1671458; call rule not given here;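 also: cells exposed for 96 hours; 0% = vehicle DMSO and 100% = killing by high DMSO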); details: MDA-MB-436 breast carcinoma growth inhibition, drug combinations, stronger effect = higher value
# [11] = UWB1.289_BRCA1 ovarian cancer growth, cell-based, BGB or cisplatin combinations (AID 1671459); details: UWB1.289 BRCA1 ovarian carcinoma, drug combinations, stronger effect = higher value
# [12] = drug combination toxicity in non-malignant astrocytes – cell-based, BGB or cisplatin IC20 combos, cytotoxicity control for chromothriptic childhood tumor combination screen (AID 1671460); details: Human astrocytes, viability inhibition, drug combinations, at 0.5 µM, stronger effect = higher value;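 also: cells exposed to compounds for 96 hours before viability readout; 0% = vehicle and 100% = killing control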
# [13] = BT084 cell growth, single and combined drugs, ICGC_MB145, cisplatin and BGB IC40 combos (AID 1671461); details: BT084 medulloblastoma cells, drug combinations, stronger effect = higher value;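 also: cells exposed to drugs for 96 hours; 0% = vehicle DMSO and 100% = high DMSO full killing control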
# [14] = RCMB18 cell growth, single agent and combined, cisplatin and BGB IC40 combos (AID 1671462); details: RCMB18 medulloblastoma cells, stronger effect = higher value;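 also: cells exposed to compound for four days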
# [15] = CRL1545 cell growth, single agent and combined, cisplatin and BGB IC20 combos (AID 1671464); details: CRL1545 osteosarcoma cells, stronger effect = higher value;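 also: cells exposed to compound for 96 hours before readout; 0% = vehicle DMSO and 100% = high DMSO killing control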
# [16] = measured here: combination with BGB IC40, at 0.05 µM
# [17] = measured here: with BGB IC20 combination, at 0.5 µM
# [18] = measured here: with cisplatin IC20 combination, at 0.5 µM
# [19] = measured here: combination with cisplatin, at 0.5 µM
# [20] = measured here: combination with cisplatin, at 5 µM
smiles,measurement,setting,value
O=c1[nH]c(=S)[nH]c(/N=C/c2ccccc2)c1N=Cc1ccccc1,inhibition,"[1]; at 0.5 µM, stronger effect = higher value",10.8% (inactive) and -1.11% (inactive)
same,inhibition,"[1]; measured here: combination with BGB IC20, at 0.005 µM",7.44% and 1.3%
same,inhibition,"[1]; measured here: combination with BGB IC40, at 0.005 µM",-16.5% and -26.2%
same,inhibition,[1]; [16],0.419% and 2.63%
same,inhibition,"[1]; measured here: combination with cisplatin, at 0.5 µM, stronger effect = higher value",24.4% and -35.7%
same,inhibition,"[1]; measured here: combination with cisplatin, at 5 µM, stronger effect = higher value",-12.6% and -19.3%
same,inhibition,"[2]; BGB combo, at 5 µM",-34% and -42.2%
same,inhibition,[2]; at 0.5 µM,-32.1% (inactive) and -19.5% (inactive)
same,inhibition,"[2]; cisplatin combo, at 5 µM",-21.4% and -48.2%
same,inhibition,[2]; [17],-30.4% and -16.3%
same,inhibition,[2]; [18],-42.2% and -15.7%
same,inhibition,"[2]; single agent, at 5 µM",-37.4% and -37%
same,inhibition,"[3]; BGB IC20 combo, at 0.005 µM",1.63% and -15.3%
same,inhibition,"[3]; BGB IC40 combo, at 0.005 µM",-50.4% and 4.14%
same,inhibition,"[3]; BGB IC40 combo, at 0.05 µM",-19.4% and -32.8%
same,inhibition,[3]; at 0.5 µM,-11.2% (inactive) and -6.96% (inactive)
same,inhibition,"[3]; cisplatin combo, at 0.05 µM",-22.8% and -39.7%
same,inhibition,"[3]; cisplatin combo, at 0.5 µM",-24.4% and 3.72%
same,inhibition,"[3]; cisplatin combo, at 5 µM",-19.7% and -8.53%
same,inhibition,"[3]; measured here: 5 uM single agent, at 5 µM",-28.4% and -9.24%
same,inhibition,[4]; at 0.5 µM,-24.3% (inactive) and -5.83% (inactive)
same,inhibition,[4]; [16],-16.1% and -5.8%
same,inhibition,[4]; [19],-52.1% and -29.6%
same,inhibition,[4]; [20],-67.9% and -16.8%
same,inhibition,[5]; at 0.5 µM,-24.2% (inactive) and -31.7% (inactive)
same,inhibition,"[5]; measured here: with BGB IC20, at 0.5 µM",-36.7% and -29.2%
same,inhibition,"[5]; measured here: with BGB IC20, at 5 µM",-72.3% and -10.6%
same,inhibition,"[5]; measured here: with cisplatin IC20, at 0.5 µM",-17.7% and -30.3%
same,inhibition,"[5]; measured here: with cisplatin IC20, at 5 µM",-46.1% and -5.16%
same,inhibition,"[5]; single agent, at 5 µM",-26.4% and -23.9%
same,inhibition,[6]; at 0.5 µM,-71.1% (inactive) and -62.3% (inactive)
same,inhibition,"[6]; measured here: combination with BGB at IC20, at 0.5 µM",-91.5% and -60.8%
same,inhibition,"[6]; measured here: combination with cisplatin at IC20, at 0.5 µM",-66.2% and -85.1%
same,inhibition,[7]; at 0.5 µM,-16.3% (inactive) and -12.6% (inactive)
same,inhibition,"[7]; measured here: combo with BGB at IC20, at 0.5 µM",-14.6% and -13.1%
same,inhibition,"[7]; measured here: combo with cisplatin at IC20, at 0.5 µM",-24.1% and -18.2%
same,inhibition,[8]; at 0.5 µM,-10.1% (inactive) and -11.6% (inactive)
same,inhibition,"[8]; measured here: inhibition with BGB combination, at 0.05 µM",-8.71% and -6.64%
same,inhibition,"[8]; measured here: inhibition with cisplatin combination, at 0.05 µM",-18.2% and -17.6%
same,inhibition,[9]; at 0.5 µM,-2.17% (inactive) and -7.03% (inactive)
same,inhibition,[9]; [19],4.09% and -15.4%
same,inhibition,[9]; [20],-75.4% and -34.5%
same,inhibition,[10]; at 0.5 µM,-13.4% (inactive) and -8.5% (inactive)
same,inhibition,"[10]; measured here: BGB combination, at 0.5 µM",-4.77% and -3.51%
same,inhibition,"[10]; measured here: BGB combination, at 5 µM",-0.125% and 9.68%
same,inhibition,"[10]; measured here: cisplatin combination, at 0.5 µM",-26% and -20.1%
same,inhibition,"[10]; measured here: cisplatin combination, at 5 µM",-13.5% and -24.6%
same,inhibition,"[11]; BGB combination, concentration series, at 5 µM",-20.1% and -21%
same,inhibition,[11]; at 0.5 µM,-11.1% (inactive) and -17.6% (inactive)
same,inhibition,"[11]; cisplatin combination, concentration series, at 5 µM",-0.543% and -15.8%
same,inhibition,[12],-14.7% (inactive) and -11.3% (inactive)
same,inhibition,[12]; measured here: combo with BGB IC20,-6.75% and -6.18%
same,inhibition,[12]; measured here: combo with cisplatin IC20,-39.7% and -17.5%
same,inhibition,[13]; at 0.5 µM,-0.252% (inactive) and 5.93% (inactive)
same,inhibition,"[13]; cisplatin combination, at 0.5 µM",-5.14% and -7.54%
same,inhibition,"[13]; cisplatin combination, at 5 µM",-2.96% and -198%
same,inhibition,"[13]; measured here: BGB IC40 combination 0.05 uM, at 0.05 µM",11.6% and -6.05%
same,inhibition,"[13]; single agent, at 5 µM",-8.91% and -10.5%
same,inhibition,[14]; at 0.5 µM,-27.2% (inactive) and -2.36% (inactive)
same,inhibition,"[14]; cisplatin combo, at 5 µM",-73.6% and -65.6%
same,inhibition,"[14]; measured here: BGB IC40 combination, at 0.05 µM",-4.14% and 6.35%
same,inhibition,[14]; [19],-76.9% and 2.66%
same,inhibition,"[14]; single agent, at 5 µM",-10.2% and -0.506%
same,inhibition,[15]; at 0.5 µM,-63.6% (inactive) and -4.77% (inactive)
same,inhibition,[15]; [17],-46.4% and -22.1%
same,inhibition,[15]; [18],-76% and 2.34%
same,inhibition,"[15]; single agent, at 0.05 µM",-68.7% and -41.2%
same,inhibition,"[15]; single agent, at 5 µM",-27.1% and -36.4%

# — PubChem BioAssay
